Results from PubChem BioAssay.
Calls of active or inactive are those of the source.

Key:
[1] = system: PRMT1 (protein arginine N-methyltransferase 1); test: small molecules binding arginine methyltransferase PRMT1 – biochemical, small-molecule microarray, 635 nm fluorescence, primary screen (AID 1088); conditions: higher = more signal;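 also: binding of Prmt1 protein to compounds spotted on small-molecule microarray slides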
[2] = growth effects on S. cerevisiae YJM789 – YJM789 clinical isolate, OD600, 24 h, basal, primary screen (AID 1089); conditions: higher = more signal, called active from +8 up or from −8 down;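 also: growth of clinical yeast isolate S. cerevisiae YJM 789 seeded 1000 cells per well; test concentration not given here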
[3] = S. pombe growth modifiers, basal conditions – strain 972, OD600, 24 h, no modulator, primary screen (AID 1090);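 also: basal condition with compound alone and no growth modifier present; test concentration not given here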; conditions: S. pombe 972 growth, higher = more signal, called active from +8 up or from −8 down
[4] = budding yeast growth modifiers under rapamycin – strain BY4716, OD600, 96 h, primary screen (AID 1091); also: test concentration not given here; conditions: S. cerevisiae BY4716 + rapamycin, higher = more signal, called active from +8 up or from −8 down
[5] = molecular target: Torsin-1A-interacting protein 2 (Homo sapiens) (UniProt Q8NFQ8); test: small molecules binding lysate-expressed LULL1 – cell lysate, human LULL1 lysate, 635/667 nm fluorescence, primary screen (AID 1092); conditions: small-molecule microarray, hLULL1 lysate binding, 635 nm fluorescence; higher = more signal;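 also: probe is lysate of COS7 cells overexpressing human LULL1; score merges per-feature 667 nm fluorescence with signal-to-noise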
Sequence of Torsin-1A-interacting protein 2 (Homo sapiens) (Q8NFQ8 whole entry, looked up): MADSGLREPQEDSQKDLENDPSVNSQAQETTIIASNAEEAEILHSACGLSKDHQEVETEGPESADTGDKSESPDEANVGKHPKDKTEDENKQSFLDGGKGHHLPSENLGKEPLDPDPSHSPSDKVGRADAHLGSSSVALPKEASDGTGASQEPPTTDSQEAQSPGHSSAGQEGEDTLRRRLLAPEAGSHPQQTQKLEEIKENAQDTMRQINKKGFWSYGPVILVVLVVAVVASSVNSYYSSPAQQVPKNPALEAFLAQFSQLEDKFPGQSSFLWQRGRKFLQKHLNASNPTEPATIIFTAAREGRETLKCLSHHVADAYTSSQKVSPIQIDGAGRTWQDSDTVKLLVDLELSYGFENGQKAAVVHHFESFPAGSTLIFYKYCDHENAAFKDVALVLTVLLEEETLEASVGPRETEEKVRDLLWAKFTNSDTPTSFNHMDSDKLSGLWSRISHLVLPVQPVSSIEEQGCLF

[6] = optical density change of DRC41 E. coli – strain DRC41, OD650, 24 h, E. coli filamentation project, primary screen (AID 1093);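 also: MC1000 strain lacking acrAB efflux and sulA so SOS filamentation is blocked; test concentration not given here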; conditions: E. coli DRC41 growth, higher = more signal, called active from +8 up or from −8 down
[7] = probe aLefty2 binding to arrayed compounds – biochemical, biotinylated probe, 635/667 nm fluorescence, primary screen (AID 1094); conditions: small-molecule microarray, higher = more signal;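 also: score merges spot fluorescence near 667 nm with spot signal-to-noise ratio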
[8] = system: Noggin (protein binding on small-molecule microarray); test: small molecules binding Noggin protein – biochemical, 635/667 nm fluorescence, primary screen (AID 1095); conditions: 635 nm fluorescence, higher = more signal;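 also: score merges 667 nm feature fluorescence with signal to noise over triplicate slides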
[9] = molecular target: Neurogenic locus notch homolog protein 3 (Homo sapiens) (UniProt Q9UM47); test: small molecules binding NOTCH3 protein – biochemical, 635/667 nm fluorescence, primary screen (AID 1096); conditions: small-molecule microarray, 635 nm fluorescence, higher = more signal
Sequence of Neurogenic locus notch homolog protein 3 (Homo sapiens) (Q9UM47 whole entry, looked up): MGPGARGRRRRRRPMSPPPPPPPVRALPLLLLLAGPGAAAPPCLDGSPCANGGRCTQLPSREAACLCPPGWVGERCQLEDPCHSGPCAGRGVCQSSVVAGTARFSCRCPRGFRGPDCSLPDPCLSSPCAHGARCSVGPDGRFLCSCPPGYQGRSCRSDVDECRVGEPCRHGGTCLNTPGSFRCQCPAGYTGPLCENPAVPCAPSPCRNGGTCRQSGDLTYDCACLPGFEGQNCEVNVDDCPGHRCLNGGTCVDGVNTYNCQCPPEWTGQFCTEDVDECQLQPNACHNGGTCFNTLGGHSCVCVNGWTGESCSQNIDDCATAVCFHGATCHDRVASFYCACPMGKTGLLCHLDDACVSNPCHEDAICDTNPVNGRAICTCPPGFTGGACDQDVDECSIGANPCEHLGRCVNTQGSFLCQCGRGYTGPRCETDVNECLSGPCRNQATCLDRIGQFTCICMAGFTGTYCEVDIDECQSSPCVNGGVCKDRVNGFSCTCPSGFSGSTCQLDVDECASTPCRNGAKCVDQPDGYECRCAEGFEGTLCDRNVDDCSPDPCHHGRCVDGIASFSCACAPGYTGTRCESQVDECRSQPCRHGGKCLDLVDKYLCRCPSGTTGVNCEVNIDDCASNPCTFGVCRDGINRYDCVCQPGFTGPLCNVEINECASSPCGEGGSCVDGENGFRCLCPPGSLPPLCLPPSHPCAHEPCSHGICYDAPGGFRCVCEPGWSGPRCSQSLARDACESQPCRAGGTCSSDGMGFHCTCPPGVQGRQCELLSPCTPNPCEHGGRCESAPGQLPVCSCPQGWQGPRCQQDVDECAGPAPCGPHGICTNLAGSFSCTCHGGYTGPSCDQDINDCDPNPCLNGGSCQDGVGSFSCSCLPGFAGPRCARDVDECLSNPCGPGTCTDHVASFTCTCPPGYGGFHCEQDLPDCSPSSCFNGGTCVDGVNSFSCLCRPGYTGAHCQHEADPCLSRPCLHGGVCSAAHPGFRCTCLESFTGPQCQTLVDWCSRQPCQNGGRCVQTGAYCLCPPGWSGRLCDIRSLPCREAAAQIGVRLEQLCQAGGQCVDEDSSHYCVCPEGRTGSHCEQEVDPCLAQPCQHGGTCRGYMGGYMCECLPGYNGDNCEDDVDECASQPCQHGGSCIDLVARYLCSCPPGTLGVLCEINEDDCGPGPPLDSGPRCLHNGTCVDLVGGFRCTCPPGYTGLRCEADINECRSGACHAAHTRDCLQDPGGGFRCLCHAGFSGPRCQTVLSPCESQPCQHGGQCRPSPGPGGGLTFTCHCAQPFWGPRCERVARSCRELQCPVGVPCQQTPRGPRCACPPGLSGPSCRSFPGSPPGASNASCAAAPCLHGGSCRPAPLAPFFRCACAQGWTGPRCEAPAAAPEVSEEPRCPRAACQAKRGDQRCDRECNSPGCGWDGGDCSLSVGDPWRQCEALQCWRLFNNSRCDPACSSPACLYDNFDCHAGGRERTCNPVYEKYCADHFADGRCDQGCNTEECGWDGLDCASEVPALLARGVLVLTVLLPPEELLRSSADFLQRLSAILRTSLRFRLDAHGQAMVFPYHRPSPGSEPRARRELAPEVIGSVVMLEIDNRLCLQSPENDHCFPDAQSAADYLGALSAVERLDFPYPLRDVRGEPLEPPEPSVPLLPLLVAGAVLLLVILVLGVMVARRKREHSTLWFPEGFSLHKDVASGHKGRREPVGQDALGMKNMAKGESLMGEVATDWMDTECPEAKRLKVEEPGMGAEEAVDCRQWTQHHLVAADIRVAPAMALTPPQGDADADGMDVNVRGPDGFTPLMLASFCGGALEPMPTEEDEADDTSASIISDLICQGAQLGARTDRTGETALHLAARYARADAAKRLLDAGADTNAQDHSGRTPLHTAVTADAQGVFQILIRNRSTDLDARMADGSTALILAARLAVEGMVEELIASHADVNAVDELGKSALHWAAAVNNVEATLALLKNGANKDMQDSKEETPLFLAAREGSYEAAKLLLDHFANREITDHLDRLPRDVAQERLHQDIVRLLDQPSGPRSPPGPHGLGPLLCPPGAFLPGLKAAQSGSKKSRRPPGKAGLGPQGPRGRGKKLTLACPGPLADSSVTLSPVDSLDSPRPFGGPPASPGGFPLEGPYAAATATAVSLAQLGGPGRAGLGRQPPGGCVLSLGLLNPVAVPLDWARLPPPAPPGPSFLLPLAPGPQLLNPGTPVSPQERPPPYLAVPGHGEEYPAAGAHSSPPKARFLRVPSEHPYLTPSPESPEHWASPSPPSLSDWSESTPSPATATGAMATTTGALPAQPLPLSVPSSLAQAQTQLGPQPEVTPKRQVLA

[10] = probe aEGFR binding to arrayed compounds – biochemical, biotinylated probe, 635/667 nm fluorescence, primary screen (AID 1097); conditions: small-molecule microarray, higher = more signal;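 also: probe is a biotinylated anti-EGFR antibody binding compounds printed on slides; score combines fluorescence near 667 nm and signal to noise of each spot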
[11] = system: Plasmodium falciparum Sir2 (PF13_0152, Sir2A); test: Plasmodium falciparum Sir2A binding compounds – biochemical, small-molecule microarray, 635 nm fluorescence, primary screen (AID 1098); conditions: fluorescence 635 nm, higher = more signal;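 also: score merges spot fluorescence intensity with its signal-to-noise ratio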
[12] = probe aDKK1 binding to arrayed compounds – biochemical, biotinylated probe, 635/667 nm fluorescence, primary screen (AID 1099); conditions: small-molecule microarray, higher = more signal;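 also: score merges 667nm spot fluorescence with signal to noise across triplicate slides; reference of the scale not given here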
[13] = probe aCHRDL2 binding to arrayed compounds – biochemical, biotinylated probe, 635/667 nm fluorescence, primary screen (AID 1100); conditions: small-molecule microarray, higher = more signal
[14] = change in splice reporter luminescence, either direction, cell-based, HEK293, spliceosome inhibition project, primary screen (AID 1101); conditions: HEK293 splicing luciferase reporter, 24 h, higher = more signal, called active from +8 up or from −8 down;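 also: HEK293 cells carrying a splicing-competent luciferase reporter gene; test concentration not given here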
[15] = molecular target: Fibroblast growth factor 10 (Homo sapiens) (UniProt O15520); test: compounds binding fibroblast growth factor 10 – biochemical, small-molecule microarray, 635 nm fluorescence, primary screen (AID 1102); conditions: FGF10 binding, fluorescence 635 nm, higher = more signal
Sequence of Fibroblast growth factor 10 (Homo sapiens) (O15520 whole entry, looked up): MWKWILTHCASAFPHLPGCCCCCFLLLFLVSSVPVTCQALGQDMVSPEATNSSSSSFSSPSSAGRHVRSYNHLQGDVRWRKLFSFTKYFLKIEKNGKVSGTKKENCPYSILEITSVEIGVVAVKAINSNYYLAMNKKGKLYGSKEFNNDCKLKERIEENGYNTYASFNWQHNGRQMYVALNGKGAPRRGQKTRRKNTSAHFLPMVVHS

[16] = system: glycogen synthase kinase-3 (GSK3A per assay name; protocol says GSK3B); test: compounds binding glycogen synthase kinase-3 – biochemical, small-molecule microarray, 635 nm fluorescence, GSK3A, primary screen (AID 1103); conditions: fluorescence 635 nm, higher = more signal; also: the record names both GSK3A and GSK3B
[17] = molecular target: Epidermal growth factor receptor (Homo sapiens) (UniProt P00533); test: compounds binding epidermal growth factor receptor – biochemical, small-molecule microarray, 635 nm fluorescence, primary screen (AID 1104); conditions: EGFR binding, higher = more signal;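 also: score merges 667 nm emission intensity with spot signal to noise over triplicate slides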
Sequence of Epidermal growth factor receptor (Homo sapiens) (P00533 whole entry, looked up): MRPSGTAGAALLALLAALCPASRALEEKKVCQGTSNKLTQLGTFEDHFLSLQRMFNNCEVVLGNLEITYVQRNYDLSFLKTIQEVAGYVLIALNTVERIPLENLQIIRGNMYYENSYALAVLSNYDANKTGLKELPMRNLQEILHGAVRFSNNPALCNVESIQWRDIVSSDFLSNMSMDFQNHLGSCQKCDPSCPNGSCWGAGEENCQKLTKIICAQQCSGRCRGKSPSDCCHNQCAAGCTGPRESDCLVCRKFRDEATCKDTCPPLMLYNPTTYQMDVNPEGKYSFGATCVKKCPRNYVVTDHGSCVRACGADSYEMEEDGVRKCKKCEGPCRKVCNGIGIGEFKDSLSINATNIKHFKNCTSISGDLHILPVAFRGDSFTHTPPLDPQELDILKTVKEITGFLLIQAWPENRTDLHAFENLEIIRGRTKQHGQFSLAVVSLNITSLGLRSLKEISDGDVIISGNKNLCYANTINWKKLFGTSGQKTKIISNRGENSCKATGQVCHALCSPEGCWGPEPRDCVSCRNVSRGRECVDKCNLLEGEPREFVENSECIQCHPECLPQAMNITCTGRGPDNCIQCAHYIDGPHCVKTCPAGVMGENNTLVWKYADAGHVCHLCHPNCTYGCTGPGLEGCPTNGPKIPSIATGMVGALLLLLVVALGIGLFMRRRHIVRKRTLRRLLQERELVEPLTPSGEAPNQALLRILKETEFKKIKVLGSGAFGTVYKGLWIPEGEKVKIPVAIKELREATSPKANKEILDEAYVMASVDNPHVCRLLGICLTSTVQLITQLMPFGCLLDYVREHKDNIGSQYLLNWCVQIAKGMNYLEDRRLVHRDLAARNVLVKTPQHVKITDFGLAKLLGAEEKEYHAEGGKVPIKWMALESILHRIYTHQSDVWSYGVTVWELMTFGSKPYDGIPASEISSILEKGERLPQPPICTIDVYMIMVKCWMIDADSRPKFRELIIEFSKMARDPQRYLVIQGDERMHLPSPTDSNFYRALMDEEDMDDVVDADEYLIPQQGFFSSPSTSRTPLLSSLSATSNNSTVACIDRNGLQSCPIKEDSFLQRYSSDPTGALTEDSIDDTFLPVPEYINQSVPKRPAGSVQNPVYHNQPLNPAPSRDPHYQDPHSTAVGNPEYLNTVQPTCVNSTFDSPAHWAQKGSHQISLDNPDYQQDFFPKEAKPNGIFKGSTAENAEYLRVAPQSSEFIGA

[18] = molecular target: Follistatin-related protein 3 (Homo sapiens) (UniProt O95633); test: compounds binding follistatin-related protein 3 – biochemical, small-molecule microarray, 635 nm fluorescence, primary screen (AID 1105); conditions: FSTL3 binding, higher = more signal;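 also: score merges emission near 667 nm and signal to noise per printed spot across three slides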
Sequence of Follistatin-related protein 3 (Homo sapiens) (O95633 whole entry, looked up): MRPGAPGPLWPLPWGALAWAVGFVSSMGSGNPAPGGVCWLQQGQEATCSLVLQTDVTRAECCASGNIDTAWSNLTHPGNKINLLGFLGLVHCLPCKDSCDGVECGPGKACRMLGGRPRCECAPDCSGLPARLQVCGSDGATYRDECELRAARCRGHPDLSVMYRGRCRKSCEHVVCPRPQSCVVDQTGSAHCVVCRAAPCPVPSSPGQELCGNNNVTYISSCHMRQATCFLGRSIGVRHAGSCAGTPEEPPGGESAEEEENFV

[19] = molecular target: Dickkopf-related protein 1 (Homo sapiens) (UniProt O94907); test: small molecules binding DKK1 protein – biochemical, small-molecule microarray, 635 nm fluorescence scan, primary screen (AID 1106); conditions: higher = more signal;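 also: score merges emission near 667 nm with signal to noise over three replicate slides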
Sequence of Dickkopf-related protein 1 (Homo sapiens) (O94907 whole entry, looked up): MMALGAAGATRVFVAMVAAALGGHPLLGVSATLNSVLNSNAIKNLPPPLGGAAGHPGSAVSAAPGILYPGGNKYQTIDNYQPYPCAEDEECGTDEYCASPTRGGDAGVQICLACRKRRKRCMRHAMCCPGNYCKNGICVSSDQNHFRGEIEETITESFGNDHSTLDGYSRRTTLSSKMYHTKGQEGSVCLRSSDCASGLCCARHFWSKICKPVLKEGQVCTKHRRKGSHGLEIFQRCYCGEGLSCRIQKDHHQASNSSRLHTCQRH

[20] = system: Inhibin beta A chain (activin A); test: small molecules binding activin A – biochemical, small-molecule microarray, 635 nm fluorescence scan, primary screen (AID 1107); conditions: INHBA, higher = more signal;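 also: mouse activin A protein probed at 4.33 µg/mL on printed slides; score merges bound-protein fluorescence near 667 nm with spot signal-to-noise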

Row | SMILES | composite z-score [1] | z-score [2] | z-score [3] | z-score [4] | composite z-score [5] | z-score [6] | composite z-score [7] | composite z-score [8] | composite z-score [9] | composite z-score [10] | composite z-score [11] | composite z-score [12] | composite z-score [13] | z-score [14] | composite z-score [15] | composite z-score [16] | composite z-score [17] | composite z-score [18] | composite z-score [19] | composite z-score [20]
1 | CCOC(=O)[C@H](CC(C)C)NC(=O)CCC1CC(OC(=O)NCCc2ccc(F)cc2)CC2(CCCC(COC(=O)NCCC(C)C)O2)O1 (stereo not given in full) | 0.201 | 0.0312 (inactive) | 1.12 (inactive) | 1.08 (inactive) | 1.51 | -0.917 (inactive) | -0.107 | 0.456 | -0.496 | -0.0778 | 0.264 | -0.149 | -0.424 | -0.695 (inactive) | 0.18 | -0.0508 | 0.0889 | 0.27 | 0.324 | 0.175
2 | Cc1cc2c(nc1C)CCCCN2CC(C)ON=C[C@@H](C)[C@H](OCc1ccccc1)C(C)C (stereo not given in full) | -0.766 | -0.715 (inactive) | -14.4 (active) | 0.365 (inactive) | -1.02 | 0.162 (inactive) | -0.204 | -0.913 | -1.01 | -0.3 | -0.504 | -0.873 | -0.122 | -0.037 (inactive) | -1.92 | -1.05 | -1.85 | -0.934 | -0.969 | 0.911
3 | Cc1ccc(S(=O)(=O)N[C@H]2COC(=O)CC=C[C@@H](C)COC(=O)CC=C[C@@H]2C)cc1 | 0.683 | 0.611 (inactive) | 0.174 (inactive) | 0.247 (inactive) | -0.953 | 0.682 (inactive) | 0.296 | 1.8 | -0.207 | -0.281 | 0.549 | -0.789 | -1.26 | 0.597 (inactive) | 0.813 | 0.448 | 0.823 | 1.4 | 2.04 | 1.36
4 | CCOC(=O)[C@H](CC(C)C)NC(=O)CCC1CC(OC(=O)NCCc2ccc(F)cc2)CC2(CCCC(COC(=O)NCCc3ccccc3OC)O2)O1 (stereo not given in full) | 1.15 | 0.217 (inactive) | 1.02 (inactive) | 0.471 (inactive) | 1.73 | -0.0351 (inactive) | -0.19 | 0.718 | 1.12 | 0.0004 | 0.82 | -0.186 | -0.313 | -0.135 (inactive) | 0.768 | 0.773 | 0.603 | 0.744 | 0.526 | -0.0274
5 | O=C1CCCC(C2=CCCCC2=O)C1 (stereo not given) | 0.0732 | 0.222 (inactive) | 0.65 (inactive) | 0.6 (inactive) | -0.168 | 0.455 (inactive) | 0.02 | 0.546 | 0.0934 | -0.029 | -0.153 | -0.356 | -0.766 | 0.378 (inactive) | 0.466 | 0.555 | 0.612 | 0.668 | 0.923 | 1.5
6 | CCOC(=O)[C@H](Cc1ccccc1)NC(=O)CCC1CC(OC(=O)NCc2cccc3ccccc23)CC2(CCCC(COC(=O)NCCC(C)C)O2)O1 (stereo not given in full) | -0.923 | -1.04 (inactive) | -0.0031 (inactive) | -1.36 (inactive) | 0.284 | -0.444 (inactive) | 0.0062 | 0.0111 | -0.435 | -0.128 | 0.12 | -0.295 | -0.206 | -1.74 (inactive) | 0.143 | -0.448 | -0.135 | 0.133 | -0.096 | 0.388
7 | CCC1=NOC(CCC2CC(OC(=O)NCc3cccc4c3OCO4)CC3(CCCC(COC(=O)NCCc4ccccc4OC)O3)O2)C1 (stereo not given) | 1.26 | -0.873 (inactive) | 0.168 (inactive) | 0.327 (inactive) | 2.38 | 1.11 (inactive) | -0.099 | 0.079 | 0.53 | -0.0424 | 1.09 | -0.16 | -0.0595 | 0.0991 (inactive) | 0.709 | 0.391 | 0.0007 | 0.192 | 0.859 | 0.312
8 | CCOC(=O)[C@H](CC(C)C)NC(=O)CCC1CC(OC(=O)NCc2cccc3ccccc23)CC2(CCCC(COC(=O)NCCOc3ccccc3)O2)O1 (stereo not given in full) | 1.54 | -0.524 (inactive) | 0.269 (inactive) | 0.231 (inactive) | 1.13 | 0.0653 (inactive) | -0.177 | 0.317 | 0.859 | -0.171 | 0.951 | -0.246 | -0.383 | -1.87 (inactive) | 0.658 | 1.03 | 0.557 | 0.887 | 0.344 | 0.184
9 | COC(=O)CC=C[C@@H](C)[C@@H](C=NOCC[C@@H]1C=C[C@H](OC(C)=O)[C@@H](COC(C)=O)O1)OC | 1.08 | 0.355 (inactive) | -0.295 (inactive) | 0.474 (inactive) | 0.431 | -0.152 (inactive) | -0.0321 | 0.405 | 0.308 | 0.0754 | 0.381 | -0.0928 | -0.546 | 1.21 (inactive) | 0.933 | 0.328 | 0.498 | 0.651 | 0.556 | -0.3
10 | O=C(NN=C1C[C@@H](O)[C@@H](O)[C@@H]2[C@@H]3C(=O)N(C[C@@H]4CCCO4)C(=O)[C@@H]3CC[C@@H]12)OCc1ccccc1 | 1.04 | -1.74 (inactive) | -0.199 (inactive) | -0.655 (inactive) | -0.0366 | -0.202 (inactive) | -0.27 | 0.907 | 0.208 | -0.0947 | 0.789 | -0.32 | -0.916 | -1.03 (inactive) | 0.127 | 1.09 | 0.509 | 0.0972 | 0.486 | 0.781
